# The list is not random: actives were taken first. Their share in the collection is about 3.6%.
# Anthrax LF inh2: blocks Bacillus anthracis lethal factor protease | P15917 | multiplex microsphere protease cleavage assay, LF | inhibition, % at 10 µM | 360,000 tested, 0.12% active | AID 588501; further: plate controls were buffer without enzyme for full effect and enzyme alone for no effect
# Target sequence (P15917 whole entry, looked up): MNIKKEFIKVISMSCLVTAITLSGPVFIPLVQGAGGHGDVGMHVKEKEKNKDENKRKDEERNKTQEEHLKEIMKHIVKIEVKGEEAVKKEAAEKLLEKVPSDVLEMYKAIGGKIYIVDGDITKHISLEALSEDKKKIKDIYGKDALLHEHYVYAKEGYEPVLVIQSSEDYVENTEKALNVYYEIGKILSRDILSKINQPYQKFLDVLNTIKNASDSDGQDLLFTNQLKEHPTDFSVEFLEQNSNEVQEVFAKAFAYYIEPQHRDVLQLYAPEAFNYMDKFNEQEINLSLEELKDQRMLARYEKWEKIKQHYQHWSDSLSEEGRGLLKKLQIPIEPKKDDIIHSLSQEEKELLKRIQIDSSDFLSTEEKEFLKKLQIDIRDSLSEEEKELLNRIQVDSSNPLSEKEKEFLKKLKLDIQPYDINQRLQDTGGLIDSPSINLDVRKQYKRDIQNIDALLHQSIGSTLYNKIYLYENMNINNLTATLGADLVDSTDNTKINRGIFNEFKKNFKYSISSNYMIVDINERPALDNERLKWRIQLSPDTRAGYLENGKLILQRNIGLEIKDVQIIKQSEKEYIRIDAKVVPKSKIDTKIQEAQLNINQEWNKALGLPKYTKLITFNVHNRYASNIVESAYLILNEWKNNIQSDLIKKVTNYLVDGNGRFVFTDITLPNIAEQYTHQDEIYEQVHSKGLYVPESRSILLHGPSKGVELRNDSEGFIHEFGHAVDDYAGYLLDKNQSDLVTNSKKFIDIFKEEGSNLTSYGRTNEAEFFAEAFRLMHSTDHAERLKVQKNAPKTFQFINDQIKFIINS
# MazEF act: increases E. coli MazEF RNase cleavage of RNA; P0AE70; FAM/BHQ RNA-DNA oligo cleavage fluorescence, 5 h; activation, % at 20 µM; 350,000 tested, 0.32% active; in the data active means activation above about 50%
# BoNT A protease: inhibitors of Botulinum neurotoxin A light chain protease. multiplex microsphere protease substrate cleavage, flow cytometry. inhibition, % at 10 µM. 360,000 tested, 0.17% active; further: plate controls were buffer without enzyme for full effect and enzyme alone for no effect
# BoNT F protease: blocks Botulinum neurotoxin F light chain protease | Multiplex microsphere protease cleavage assay, flow cytometry | inhibition, % at 10 µM | 360,000 tested, 0.22% active; in the data active means inhibition above about 35%, passing the limit was not always enough; inconclusive means no clear call, values can overlap the other calls; further: plate controls were buffer without enzyme for full effect and enzyme alone for no effect
# Autofluor counter: flagged as autofluorescent in microsphere protease counterscreen. compound autofluorescence counterscreen, microsphere flow cytometry; active compounds read high. fluorescence intensity (test concentration not listed). 360,000 tested, 3.1% active. AID 624483; in the data active means fluorescence intensity above about 16000; inconclusive means no clear call, values can overlap the other calls
# * = called active by the depositor; ? = inconclusive; nt = no result shown. Unless noted, no stated cut-off is given here; in the data, active means inhibition above about 30%; inconclusive means no clear call, values can overlap the other calls; inactive means below that.
SMILES,Anthrax LF inh2,MazEF act,BoNT A protease,BoNT F protease,Autofluor counter
COc1cc(C(=O)NCCOc2ccc(Cl)cc2)ccc1OCc1c(C)noc1C,9,1,2,13,2836
CC1C(c2ccccc2)=Nn2c(=O)n(-c3ccccc3)c(=O)n21 (stereo not given),-11,18,0,-6,4015
O=C1c2cccc3cccc(c23)C(=O)N1CCCc1n[nH]c(=S)n1-c1ccccc1,-2,-5,0,0,3318
CC(C)(C)NS(=O)(=O)c1ccc(NS(C)(=O)=O)cc1,-1,6,?,-3,16636*
CC1(C)CC(NC(=O)c2cc(Cl)ccc2Cl)CC(C)(C)N1,6,3,0,?,2991
CC(C)Cc1nc2oc3c(NCCCN4CCOCC4)ncnc3c2c2c1CCC2,-1,1,-1,-3,23301*
CC(C)C(=O)c1cn(CC(=O)N2CCCc3ccccc32)c2ccccc12,-2,-18,?,1,23272*
COc1ccc(CNC(=O)C2CCN(C(=O)N(C)C)CC2)c(OC)c1,-4,4,?,-3,16860*
Cc1cccc(OCCC(=O)NCC(c2ccccc2)N(C)C)c1 (stereo not given),-1,9,-2,1,25146*
COc1ccc(C2CC(c3cccs3)=NN2C(=O)CCCC(=O)O)cc1OC (stereo not given),4,-8,0,-1,3822
COc1cccc(C(=O)Oc2c(CN3CCOCC3)cc(Cl)c3cccnc23)c1,-2,4,1,-1,22802*
Cc1ncc(CO)n1Cc1ccc(Cl)cc1,-8,-3,0,-5,2759
CCc1ccc(C(=O)COC(=O)C2=NN(c3ccccc3)C(=O)CC2)cc1,12,-3,0,-4,3969
O=C(Nc1ccc(N2CCOCC2)cc1)c1ccc(COc2ccccc2)cc1,-1,-6,4,15,2853
CCOc1ccccc1NC(=O)c1ccc(S(=O)(=O)N(C)c2ccccc2)cc1,-13,0,0,-8,3483
CCn1nc(NS(=O)(=O)c2ccccc2)c2cc3cccc(C)c3nc21,-8,0,?,1,19546*
COc1ccc(Cn2nnnc2C(c2cc3cc(C)ccc3[nH]c2=O)N2CCN(C)CC2)cc1 (stereo not given),0,6,2,-4,3516
Cc1cc(Br)ccc1NC(=O)C1CCN(S(=O)(=O)c2cnc[nH]2)CC1,1,2,0,-1,5290
C/C(=N/Nc1ncc(C(F)(F)F)cc1Cl)c1ccncc1,-4,0,-1,-6,5224
CC(C)NS(=O)(=O)c1ccc(NC(=O)CCc2ccccc2)cc1,-6,3,4,6,21469*
O=C(Nc1cccc(C(F)(F)F)c1)c1ccc2sc([C@H]3C[C@H](O)[C@@H](CO)O3)nc2c1,-6,nt,0,-4,2813
C=CCOc1ccc(/C=C/C(=O)OCC(=O)NCc2ccco2)cc1,5,2,2,4,5744
CCN(CC)C(=O)c1cncc(C(=O)N(CC)CC)c1-c1ccccc1,-2,0,0,1,20311*
O=C(Nc1ccccc1)N1CC=C(c2ccc(F)cc2)CC1,-2,-6,0,-1,2369
CC(=O)NC12CC3CC(CC(CC(=O)O)(C3)C1)C2,1,-8,3,5,21352*
SMILES,Anthrax LF inh2,MazEF act,BoNT A protease,BoNT F protease,Autofluor counter
O=C(COc1ccccc1F)c1ccc(O)cc1O,-5,9,4,6,20781*
O=C1CNC(=O)N1CC(=O)N1CCCc2ccccc21,3,-11,?,2,20063*
CCOC(=O)CC(=O)CSCC(=O)Nc1ccc(C)cc1,0,-2,2,0,22826*
COCCn1c(C)cc2c(c1=O)C(c1ccccc1F)C(C#N)=C(N)O2 (stereo not given),0,-2,1,0,20039*
O=C1CC(N2CCN(Cc3ccccc3)CC2)C(=O)N1c1ccccc1 (stereo not given),0,8,0,0,23947*
COc1ccc(OC)c(C2=NOC(C(=O)Nc3ccccc3SC)C2)c1 (stereo not given),6,-11,0,-9,4527
O=C(CNC(=O)c1ccccc1F)OCc1nc2ccc(Cl)cc2n1CCO,-6,1,3,2,6423
